The campaign covered roughly 350,000 compounds. About 31,000 (8.9%) were called active. Another 15% or so got no clear call; they are omitted. The entries come from a sample that favours actives as a whole. A call without a number means that no potency is given here. Values without a mark were called inactive. Calls come from the whole dose curve; as a rule, active = well fitted inhibition curve with a large enough effect; inconclusive = small, poorly fitted or top-dose-only effect; inactive = no such curve, though single readings can be large or run the other way.
Each compound was assayed against Histone-lysine N-methyltransferase EHMT2 (Homo sapiens) (UniProt Q96KQ7) (assay: qHTS Assay for Inhibitors of Histone Lysine Methyltransferase G9a). Settings: G9a H3K9 monomethylation, AlphaScreen, 2 h; series mostly up to 59 µM.
Method in brief: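 G9a (20 nM) was preincubated 15 min with compound, then reacted 2 h at room temperature with 500 nM biotin-H3K9 peptide and 20 µM SAM. Monomethyl-H3K9 detected by AlphaScreen using anti-H3K9me1 antibody.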
Note: nearly all actives have a fitted effect of over 75% in size.
Potency is the fitted concentration of half-maximal effect.

Chain of Histone-lysine N-methyltransferase EHMT2 (Homo sapiens) (Q96KQ7 913-1193 limits assumed): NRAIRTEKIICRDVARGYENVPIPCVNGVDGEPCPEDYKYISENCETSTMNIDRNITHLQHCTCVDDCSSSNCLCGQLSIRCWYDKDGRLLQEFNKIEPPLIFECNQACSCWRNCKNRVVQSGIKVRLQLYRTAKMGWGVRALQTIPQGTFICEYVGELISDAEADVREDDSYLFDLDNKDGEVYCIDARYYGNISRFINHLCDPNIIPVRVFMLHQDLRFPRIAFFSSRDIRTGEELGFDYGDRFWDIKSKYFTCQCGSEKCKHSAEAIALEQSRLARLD

Row | SMILES | Potency | activity, negative = inhibition
1 | O=C(CN1CCN(c2ccc(O)cc2)CC1)Nc1cc(S(=O)(=O)N2CCOCC2)ccc1Cl | 3.16 µM (active) | 
2 | COc1cccc(C(=O)NC2(C(F)(F)F)C(=O)Nc3c2c(=O)[nH]c(=O)n3-c2ccc(C)cc2)c1 (stereo not given) | inactive | 
3 | Cc1cc(C)cc(-n2c(SCC(=O)NCC3CCCO3)nc3c([nH]c4ccccc43)c2=O)c1 (stereo not given) | inactive | 
4 | O=C(CSc1nnc(CNC(=O)c2ccc(F)cc2)o1)Nc1ccc2c(c1)OCO2 | inactive | 
5 | COc1ccc(NC(=O)CSc2nnc(Cc3ccccc3)c(=O)n2N)cc1 |  | -45.5% [at 102 µM]
6 | O=C(CCN1C(=O)C2C3C=CC(C3)C2C1=O)Nc1ccccc1F (stereo not given) | inactive | 
7 | C=CCN1C(=O)C(Cc2cccc(Cl)c2)S/C1=N/N=C/c1ccco1 (stereo not given) | 10 µM (active) | 
8 | CC(CC(=O)Nc1cc(C(F)(F)F)ccc1Cl)c1ccccc1 (stereo not given) | inactive | 
9 | CCOc1cc(/C=C2\C(=N)N3N=C(C)SC3=NC2=O)ccc1OCCOc1ccccc1 | inactive | 
10 | COc1ccccc1CNC(=O)COC(=O)c1sc(C)nc1C |  | 11.2% [at 2.33 µM]
11 | Cc1cccc(-n2ncc(C(=O)N3CCC(C)CC3)c2C2CCN(C(=O)OC(C)(C)C)CC2)c1 | inactive | 
12 | CCc1ccc(NC(=O)NC(C)c2ccc3c(c2)OCO3)cc1 (stereo not given) | inactive | 
13 | COc1cc([N+](=O)[O-])ccc1NC(=S)N1CCN(c2ccccn2)CC1 | 44.7 µM (active) | 
14 | CCn1cc(C(=O)NCc2ccccc2)c(=O)c2cc(S(=O)(=O)N3CCCCC3)ccc21 | inactive | 
15 | CCOC(=O)C1=C(O)/C(=C/c2cc(C)n(-c3ccccc3)c2C)N=C1C | 50.1 µM (active) | 
16 | O=[N+]([O-])c1ccccc1/C=C/CN1CCC(O)CC1 | 39.8 µM (active) | 
17 | CCC1Oc2ccc(Cl)cc2N(CC(=O)O)C1=O (stereo not given) | inactive | 
18 | COc1cc2c(cc1OC)C(C(=O)Nc1cc(C)c(OC)c(C)c1)CC(=O)N2 (stereo not given) |  | 17.9% [at 102 µM]
19 | COc1ccc(CCNc2nc3c(-c4cccc(F)c4)nnn3c3ccccc23)cc1OC | inactive | 
20 | O=C(NC(=S)Nc1ccc(Cl)c(C(=O)O)c1)c1cncc(Br)c1 | 44.7 µM (active) | 
21 | CCOC(=O)CSc1nc2sc3c(c2c(=O)[nH]1)CC(C)(C)OC3 | inactive | 
22 | COc1cc(C2NC(=O)NC(c3ccccc3)=C2C(C)=O)c(Br)cc1OCC(N)=O (stereo not given) | inactive | 
23 | Cc1cc(C)nc(Nc2ncn[nH]2)n1 | inactive | 
24 | CCOC(=O)CSc1nnc(-c2ccco2)n1C | inactive | 

Row | SMILES | Potency | activity, negative = inhibition
25 | Cc1c(C)c2ccc(OCC(=O)N3CCC(C(=O)O)CC3)c(C)c2oc1=O | inactive | 
26 | Cc1ccc(NC(=O)COC(=O)CN2CCCCCC2=O)c(C)c1 | inactive | 
27 | CCN(CC)c1ccc2oc(=O)c(C)nc2c1 | 11.2 µM (active) | 
28 | O=C(COc1ccccc1[N+](=O)[O-])NC1CC1 | inactive | 
29 | Brc1ccc(C2CC(c3ccccc3)=Nc3ccccc3N2)cc1 (stereo not given) | 39.8 µM (active) | 
30 | Cc1nn(C(C)C(=O)NCCc2ccccc2)c(=O)c2c1sc1ccccc12 (stereo not given) | inactive | 
31 | CCC(=O)Nc1ccc2nc(SCC(=O)N3CCc4ccccc43)sc2c1 | inactive | 
32 | CC1(C)N=C(SCc2ccccc2Cl)c2ccccc2N1 | inactive | 
33 | O=C(O)c1n[nH]nc1-c1ccccc1 | 3.55 µM (active) | 
34 | COCC1CCN(C(=O)C2CCC(=O)N(CC3CCCCC3)C2)CC1 (stereo not given) |  | 77.4% [at 102 µM]
35 | COc1ccc(NC(=O)CSc2nccn2C2CCCC2)cc1OC | inactive | 
36 | O=C(Nc1ccccc1)N1CCN(C(=O)Nc2ccccc2)CC1 | inactive | 
37 | Cc1ccccc1C(=O)NC(=S)NC1CC1 | inactive | 
38 | Cc1oc2ccc(O)c(CN3CCOCC3)c2c1C(=O)Nc1cccc(Cl)c1C | inactive | 
39 | CCCCc1nc2ccccc2c(=O)n1NC(=O)c1c(O)c2cccc3c2n(c1=O)CC3 | inactive | 
40 | CCOCCCN1C(=O)C2C(C(=O)Nc3ccc(OCC)cc3)C3C=CC2(O3)C1C(=O)NC1CCCCC1 (stereo not given) |  | 15.1% [at 102 µM]
41 | COC(=O)c1sc2ncccc2c1-n1c(C)ccc1C | inactive | 
42 | O=C(CN1CCN(C(=O)c2cccc(F)c2)CC1)Nc1ccccc1F | 56.2 µM (active) | 
43 | CN(C)S(=O)(=O)c1cc(NC(=O)CN2C(=O)NC3(CCCc4ccccc43)C2=O)ccc1Cl (stereo not given) | inactive | 
44 | COc1ccc(Nc2ccc([N+](=O)[O-])cn2)cn1 |  | 1.56% [at 102 µM]
45 | Cc1ccc2oc(=O)c3cnn(CC(=O)NCc4ccccc4Cl)c3c2c1 | inactive | 
46 | Cc1cc(NC(=O)COC(=O)COc2ccc(Cl)cc2C)c([N+](=O)[O-])cc1C | 8.91 µM (active) | 
47 | CCn1cc(C(=O)N(C)Cc2ccccc2)c(=O)c2cc(S(=O)(=O)N3CCCCCC3)ccc21 | inactive | 
48 | O=C(O)c1ccc(CSc2nc3cccnc3n2Cc2cccc(F)c2)cc1 | inactive | 

Row | SMILES | Potency | activity, negative = inhibition
49 | Cc1ccc(-c2cn3cc(C)ccc3n2)cc1 | inactive | 
50 | Cc1ccc2nc(COc3cccc(NC(=O)Nc4ccc(C)c(Cl)c4)c3)cc(=O)n2c1 | inactive | 
51 | Cc1ccc(-c2cc(C(=O)N/N=C/C=C/c3ccco3)c3ccccc3n2)cc1C | 44.7 µM (active) | 
52 | COCCn1nnnc1C(c1ccccc1Cl)N1CCN(c2ccccc2OC)CC1 (stereo not given) | inactive | 
53 | CCOc1ccc(N/C(N)=N/c2nc(C)c(C)c(=O)[nH]2)cc1 | 50.1 µM (active) | 
54 | CC(=O)Nc1ccc2nc(SCCOc3cc(C)cc(C)c3)sc2c1 | inactive | 
55 | Oc1ccccc1/C=N/n1c(-c2cccs2)n[nH]c1=S | 1.58 µM (active) | 
56 | Cc1ccc(CN(C)CC(=O)Nc2cccc([N+](=O)[O-])c2)o1 | inactive | 
57 | COc1c(Cl)cc(C(=O)N(Cc2ccccc2F)C2CCS(=O)(=O)C2)cc1Cl (stereo not given) | inactive | 
58 | COc1ccc(CNC(=O)C(c2ccc(O)cc2)N(Cc2ccco2)C(=O)c2snc(C(N)=O)c2N)cc1 (stereo not given) |  | -40% [at 102 µM]
59 | COc1ccc(S(=O)(=O)N2CCSCC2)cc1 | inactive | 
60 | O=C(CSc1nnc(-c2ccncc2)n1C1CCCCC1)Nc1ccccc1 | inactive | 
61 | O=C(NCc1ccc2c(c1)OCO2)c1ccc(Cl)s1 | inactive | 
62 | COc1cccc(CC(=O)Nc2nc(-c3ccc(OC)c(OC)c3)cs2)c1 | inactive | 
63 | Cc1ccc(-c2nnc(Nc3ccc(OCC(N)=O)cc3)c3ccccc23)cc1S(=O)(=O)NCC1CCCO1 (stereo not given) | inactive | 
64 | CCOc1ccc(-c2nonc2NC(=O)c2oc3ccc(C)cc3c2C)cc1OCC | inactive | 
65 | COc1ccc(-c2nnc(SC(=O)N3c4ccccc4Sc4ccccc43)o2)cc1 | 17.8 µM (active) | 
66 | COc1ccc(C)cc1NC(=O)CSc1ccc(Cl)cc1 | inactive | 
67 | COc1ccc(C)cc1NC(=O)CCCN1C(=O)NC(C)(C)C1=O |  | 20.4% [at 2.33 µM]
68 | Cc1ccc(C)c(NC(CC(=O)c2ccccc2)C(=O)OCC(=O)c2cccs2)c1 (stereo not given) | 28.2 µM (active) | 
69 | O=C(N/N=C\c1cccnc1)c1cc(-c2ccccc2)nc2c(Cl)cccc12 |  | 8.22% [at 102 µM]
70 | COc1ccc(N(CCC(=O)NCCc2ccccc2)S(=O)(=O)c2ccc(C)cc2C)cc1 |  | 12.2% [at 12.7 µM]
71 | Cc1ccc(O)c(/C=N/NC(=O)COc2ccc3c(C)cc(=O)oc3c2)c1 |  | 14% [at 102 µM]
72 | COc1cccc(NC(=S)NCc2ccco2)c1 | inactive | 

Row | SMILES | Potency | activity, negative = inhibition
73 | N#CCCN(C(=O)COC(=O)c1ccc(S(=O)(=O)N2CCCCCC2)cc1)c1ccccc1 | inactive | 
74 | COc1cc(CN(C(=O)c2ccccc2Br)c2ccccn2)cc(OC)c1OC | inactive | 
75 | Cc1ccc(S(=O)(=O)c2ccc(Oc3ccccc3)cc2)cc1 | inactive | 
76 | CCOc1ccc(S(=O)(=O)N2CCC(C(=O)OCc3ccc(OC)cc3)CC2)cc1 | inactive | 
77 | CN1C(=O)c2cccc3c(N)ccc(c23)C1=O |  | -11.1% [at 2.33 µM]
78 | CCN(CC(=O)Nc1ccccc1C(F)(F)F)C(=O)C1CCN(C(=O)Nc2ccccc2)CC1 | inactive | 
79 | CC(C)CC(NS(=O)(=O)c1ccc2c(c1)oc(=O)n2C)C(=O)NCc1ccccc1Cl (stereo not given) | inactive | 
80 | O=C(NCCCN1CCCC1=O)c1ccc(S(=O)(=O)Nc2ccccc2)cc1 | inactive | 
81 | CC(=O)c1cccc(NC(=O)c2cc(C)nn2-c2ccccc2)c1 | inactive | 
82 | COCCNC(=O)C1CCN(S(=O)(=O)c2ccc3c(c2)OCCO3)CC1 |  | 2.44% [at 0.501 µM]
83 | COc1ccc(OCc2n[nH]c(=S)n2N)cc1 | 1.78 µM (active) | 
84 | Cc1ccc(C(=O)N2CCc3cc(CNC(=O)c4ccc(Br)cc4)ccc32)cc1 | inactive | 
85 | Cc1ccccc1OCc1nc2c3cnn(-c4ccccc4F)c3ncn2n1 | inactive | 
86 | CCOc1ccc(OCC)c(NC(=O)c2c(C)nn(-c3ccccc3)c2-n2cccc2)c1 | inactive | 
87 | Cc1ccc(N(C(=O)c2snc(C(N)=O)c2N)C(C(=O)NCC2CCCO2)c2c[nH]c3ccccc23)cc1 (stereo not given) |  | 3.25% [at 102 µM]
88 | COc1cc(NC(=O)Nc2ccc(C)cc2)cc([N+](=O)[O-])c1 |  | 9.42% [at 2.33 µM]
89 | O=C(NCc1ccco1)c1nn2cccnc2c1Cl | inactive | 
90 | CC(=O)c1c(C)[nH]c(C(=O)N2CCN(S(=O)(=O)c3ccc(F)c(F)c3)CC2)c1C | inactive | 
91 | O=C(NN1C(=O)C2C3C=CC(C4CC34)C2C1=O)c1ccc(Cl)cc1 (stereo not given) |  | 7.55% [at 102 µM]
92 | COc1ccc(NC(=O)CSc2nnc(-c3nnn(-c4ccc(F)cc4)c3C)o2)cc1 | inactive | 
93 | CCOC(=O)Cc1csc(SCC(=O)Nc2ccc(C)cc2F)n1 | inactive | 
94 | CC(NC(=O)c1ccc(S(=O)(=O)Nc2ccccc2)cc1)c1ccc(S(N)(=O)=O)cc1 (stereo not given) | inactive | 
95 | O=C(c1cc(S(=O)(=O)N2CCOCC2)ccc1Cl)N1CCOCC1 | inactive | 

Reference: PubChem BioAssay AID504332 (National Center for Advancing Translational Sciences (NCATS), 2011)
